In all, about 16,000 compounds went through this assay and about 5,100 (32%) were called active. Not shown: some 25% with an inconclusive outcome. The call rests on the fitted dose curve; in most records, active means well fitted curve in the direction sought with a large enough effect; inconclusive means small, poorly fitted or top-dose-only effect, or effect the other way; inactive means no such curve, though single readings can be large or run the other way. The list shows a part of the results. Peptide text beside a SMILES is read from it.
On the % scale 0 is the no-effect control and ±100 the full control effect.

For this experiment, the target named is Cytochrome P450 3A4 (Homo sapiens) (UniProt P08684). Description: Cytochrome panel assay with activity outcomes. The settings on record: recombinant CYP, pro-luciferin dealkylation, luminescence, p450-cyp3a4; series mostly up to 57.1 µM.
Chain of Cytochrome P450 3A4 (Homo sapiens) (P08684 whole entry, looked up): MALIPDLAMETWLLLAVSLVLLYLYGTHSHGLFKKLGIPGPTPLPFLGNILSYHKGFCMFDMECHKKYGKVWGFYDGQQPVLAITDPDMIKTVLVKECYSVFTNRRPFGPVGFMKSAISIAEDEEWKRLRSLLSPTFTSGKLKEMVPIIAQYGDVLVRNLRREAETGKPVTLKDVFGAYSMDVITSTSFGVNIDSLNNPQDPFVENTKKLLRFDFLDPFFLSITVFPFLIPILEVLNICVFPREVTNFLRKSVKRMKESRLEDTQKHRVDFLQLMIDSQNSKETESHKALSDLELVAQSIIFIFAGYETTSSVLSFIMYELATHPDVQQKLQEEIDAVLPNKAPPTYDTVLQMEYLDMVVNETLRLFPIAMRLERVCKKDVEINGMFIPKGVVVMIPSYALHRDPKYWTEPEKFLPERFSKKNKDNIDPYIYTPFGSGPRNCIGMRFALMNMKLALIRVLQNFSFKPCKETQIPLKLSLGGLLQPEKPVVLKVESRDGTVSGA
For `CNc1oc(C)nc1S(=O)(=O)c1ccc(C)cc1`, the AC50 result is “inactive”.
On the same count and under the same terms, next, `COc1ccccc1-c1nc(N(C)Cc2ccco2)c2ccccc2n1`: 7.94 µM (active).
`COc1cccc(C(=O)N(Cc2ccccc2)Cc2cc3cc4c(cc3[nH]c2=O)OCCO4)c1`: the AC50 was 3.98 µM (active).
Same read-out and setting: then `Clc1cccc(Oc2cnc3ccccc3n2)c1`, with “inactive”.
The same measure, in the same setting: then `C[C@@H](C(=O)Nc1ccc2ccccc2c1)[C@@H]1C[C@@]1(C)[C@@H](NC(=O)c1ccncc1Cl)c1ccccc1`, with 10 µM (active); and `CCCNC(=O)OC[C@H]1O[C@@H](CCO/N=C2/[C@H]3O[C@@H]3[C@@H](O)[C@H]3[C@H]2CCn2c(=O)n(-c4ccccc4)c(=O)n23)C=C[C@@H]1Oc1ccc(OC)cc1`, with 3.16 µM (active).
Take `O=C(NCc1ccco1)c1cc(C(=O)C2CCCCC2)c[nH]1`: the AC50 result was “inactive”.
For the compound `N[C@@H](Cc1cc(-c2ccc(Cl)cc2Cl)cc(CP(=O)(O)O)c1O)C(=O)O`, the AC50 entry is “inactive”.
For the compound `O=C(CSCc1ccc(Cl)cc1)Nc1ccc2c(c1)OCCO2`, the activity, negative = inhibition was -20.7% [at 11.4 µM] (inactive).
Take `Cc1ccc(Sc2c([N+](=O)[O-])ncn2C)cc1`: the activity, negative = inhibition was 11.7% [at 2.29 µM] (inactive).
For `COc1cccc(C(=O)Nc2nc3c(s2)CN(C)CC3)c1`, the AC50 entry is “inactive”.
Still for that read-out and setting: next, `O=C(CCNc1cccc(Cl)c1)c1cccs1`: 14.1 µM (active).
`CC(C)NCCCOc1ccc(Cl)cc1Br`: the activity, negative = inhibition was 6.16% [at 2.29 µM] (inactive).
`CCOc1ccc(N2C(=O)c3cccnc3C2=O)cc1`: the AC50 result is “inactive”.
Same read-out and setting: next, `CC(C(=O)NCc1ccc2c(c1)OCO2)N1c2cccc3cccc(c23)S1(=O)=O` (centres undefined): 0.316 µM (active).
For `CS(=O)(=O)N1CCC2(CCCN(c3ccncc3)C2)CC1`, the AC50 entry is “inactive”.
For the compound `COc1ccc(OC)c(N(CC(=O)N2CCc3ccccc3C2)S(C)(=O)=O)c1`, the AC50 entry was “inactive”.
Same read-out and setting: next, `COc1cccc(/C(O)=C2/C(=O)C(=O)N(c3cc(C)on3)C2c2cccs2)c1` (centres undefined): 28.2 µM (active).
On the same count and under the same terms, then `CCOC(=O)Nc1ccc(S(=O)(=O)NCc2ccccc2)cc1`, with “inactive”.
Regarding `CCCCCCC(C)n1cc(C(C)=O)c(=O)[nH]c1=O` (centres undefined), the activity, negative = inhibition is 12.8% [at 2.29 µM] (inactive).
As to `O=C(CCN1C(=O)C2C3C=CC(C3)C2C1=O)Nc1c(F)cccc1F` (centres undefined), the concentration at half-maximal activity (AC50) was 3.98 µM (active).
Same read-out and setting: then `OC(c1ccccc1)(c1ccc(F)cc1)C(c1ccccc1)N1CCOCC1` (centres undefined), with 3.98 µM (active); and `CC(C)c1cccc2cc3c(nc12)-c1cccc(=O)n1C3`, with 15.8 µM (active).
`COCCn1c(=O)c(-c2cccs2)nc2cnc(Oc3ccccc3)nc21`: the half-maximal activity concentration (AC50) is 20 µM (active).
For the compound `O=C(NCCCN1CCN(c2cccc(Cl)c2)CC1)C1CCC(=O)N1Cc1ccccc1Cl` (centres undefined), the activity, negative = inhibition is -7.41% [at 2.29 µM] (inactive).
For `O=C(c1ccccc1)c1ccc2nc(-c3ccc(NC(=O)c4ccccc4F)cc3)[nH]c2c1`, the AC50 result was “inactive”.
Still for that read-out and setting: then `O=C(Nc1ccccc1N1CCN(C(=O)c2ccccc2)CC1)c1cc(Br)ccc1Cl`, with 3.55 µM (active); and `CCOC(=O)N1CCN(C(=O)CN(C)S(=O)(=O)c2ccc3c(c2)C(C)(C)C(=O)N3C)CC1`, with “inactive”.
On to `Cc1noc(C)c1-c1nccc(NCc2cccnc2)n1`, for which the AC50 was 3.98 µM (active).
Turning to `CC[C@H](C)[C@@H]1O[C@]2(CC[C@@H]1C)C[C@H]1C[C@H](CC=C(C)[C@@H](O[C@@H]3C[C@H](OC)[C@H](O[C@@H]4C[C@H](OC)[C@H](O)[C@H](C)O4)[C@H](C)O3)[C@@H](C)C=CC=C3CO[C@@H]4[C@@H](O)C(C)=C[C@@H](C(=O)O1)[C@]34O)O2`, the AC50 result was “inactive”.
Consider `COC(=O)C(CC(C)C)NC(=O)C(N)Cc1ccccc1` (stereo not drawn) (H-Phe-Leu-OMe; configuration not given here), for which the AC50 is 14.1 µM (active).
On the same count and under the same terms, then `COc1ccc(CNc2ncncc2-c2c(C)noc2C)c(OC)c1`, with 1.26 µM (active); and `O=C(/C=C/c1ccccc1)N/C(=C/c1ccccc1)C(=O)Nc1ccccc1O`, with 14.1 µM (active); and `Nc1nonc1-n1nncc1-c1ccccc1`, with 15.8 µM (active).
With `Cc1nc([N+](=O)[O-])c(N2CCN(C)CC2)n1Cc1ccccc1`, the AC50 entry is “inactive”.
In the case of `Cc1ccc(NC(=O)c2cc(NC(=O)CCC(=O)O)ccc2N2CCCCC2)cc1`, the AC50 result was “inactive”.
In the case of `Cc1ccc(S(=O)(=O)N[C@H]2COC(=O)C/C=C\[C@@H](C)[C@H](NS(=O)(=O)c3ccc(C)cc3)COC(=O)[C@H](C)NC(=O)C/C=C\[C@H]2C)cc1`, the activity, negative = inhibition was -35.2% [at 11.4 µM] (inactive).
For the compound `COc1ccc2[nH]cc(CCNc3ncncc3-c3cccc(NS(C)(=O)=O)c3)c2c1`, the AC50 is 0.398 µM (active).
The same measure, in the same setting: next, `C#CCSc1nc(Cc2ccc(Cl)cc2)nc2ccccc12`: 15.8 µM (active).
Consider `O=C(CCc1ccccc1)NNC(=S)NC(=O)c1ccccc1`, for which the activity, negative = inhibition is 7% [at 2.29 µM] (inactive).
Turning to `O=c1[nH]c(SCc2c(Cl)c(Cl)c(Cl)c(Cl)c2Cl)nc(=S)[nH]1`, the AC50 is 3.16 µM (active).
For `O=C1C(SCCO)=C(SCCO)C(=O)c2ccccc21`, the AC50 is 25.1 µM (active).
Still for that read-out and setting: next, `COc1ccc2c(c1OC)C(=O)N(C(C)C(=O)O)C2=O` (centres undefined): “inactive”; `Cc1ccccc1NC(=O)CSc1nnc(-c2ccccc2)n1-c1ccccc1`: 3.55 µM (active); `O=C(Nc1ccc(Cl)cc1)OCc1cc(-c2ccccc2)on1`: “inactive”.
As for `CCC(C)c1ccc(Nc2ncccc2C#N)cc1` (centres undefined), the activity, negative = inhibition was -6.67% [at 2.29 µM] (inactive).
`N=C(N)C(N=Nc1ccccc1)C(=N)N` (centres undefined): the activity, negative = inhibition is -1.93% [at 11.4 µM] (inactive).
With `CC(C)=CCNc1ncnc2nc[nH]c12`, the activity, negative = inhibition is -14.9% [at 11.4 µM] (inactive).
For `O=C(Nc1cccc(Cl)c1)N1CCN2C(=O)c3ccccc3C12c1ccccc1` (centres undefined), the activity, negative = inhibition was -22.9% [at 2.29 µM] (inactive).
As for `O=C(c1coc(=O)c2ccccc12)N1CCN(Cc2ccccc2)CC1`, the AC50 entry was “inactive”.
As for `CC(C)CSC[C@@H]1O[C@H](n2cnc3c(N)nccc32)[C@H](O)[C@@H]1O`, the activity, negative = inhibition was -25.4% [at 11.4 µM] (inactive).
For `COc1ccc(/C=N/NC(=O)c2ccn[nH]2)cc1COc1ccc(Cl)cc1`, the activity, negative = inhibition was -16.8% [at 2.29 µM] (inactive).
For the compound `CCN(CC)S(=O)(=O)N1CCC(C(=O)NCc2ccc(C)cc2)CC1`, the AC50 was 11.2 µM (active).
Take `NCCCc1ccc2oc3ccccc3c2c1`: the activity, negative = inhibition was 0.505% [at 11.4 µM] (inactive).
On the same count and under the same terms, next, `O=C(CNC(=O)c1ccco1)OCc1c(F)cccc1Cl`: -10.2% [at 2.29 µM] (inactive).
In the case of `CCOC(=O)C(C)Sc1nnc(CNC(=O)c2ccc(OC)cc2)n1C1CCCCC1` (centres undefined), the AC50 is 0.891 µM (active).
Turning to `CN(C)Cc1ccccc1-c1ccc2ncnc(NC3CCNCC3)c2c1`, the AC50 result was “inactive”.
The same measure, in the same setting: next, `COc1ccc2c(c1)CCCC21NC(=O)N(CC(N)=O)C1=O` (centres undefined): “inactive”; `CCCn1nc2cc(C(=O)NCc3ccc(C)cc3)ccc2c1OC`: 14.1 µM (active).

(Values after PubChem BioAssay AID1851 (National Center for Advancing Translational Sciences (NCATS), 2009).)
